# Measurements taken from the supplement of paper PMC4466140.
# Experiments:
# Test in all cases: SPOT peptide array binding signal intensity (averaged, normalized) (arbitrary units (background-subtracted, floor 0; scale differs between SH3 domains)); higher = stronger binding of the SH3 domain to the peptide
# AgAbp1 = target: AgAbp1
# Method in brief: (§1)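 Cellulose membranes carried synthetic 15-mer peptides with cysteines swapped for serines. These were incubated overnight at 4°C with 10 μg/ml of GST-fused SH3 domains from four yeast species in TBS-based blocking buffer. Binding signal, detected with anti-GST antibody and quantified in Genespotter, is the normalized, background-subtracted spot intensity averaged over replicates, in arbitrary units specific to each domain.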
# AgBbc1 = target: AgBbc1
# Method in brief: as §1
# AgBem1-D1 = target: AgBem1-D1
# Method in brief: as §1
# AgBzz1-D1 = target: AgBzz1-D1
# Method in brief: as §1
# AgBzz1-D2 = target: AgBzz1-D2
# Method in brief: as §1
# AgCyk3 = target: AgCyk3
# Method in brief: as §1
# AgFus1 = target: AgFus1
# Method in brief: as §1
# AgHof1 = target: AgHof1
# Method in brief: as §1
# AgHse1 = target: AgHse1
# Method in brief: as §1
# AgLsb1 = target: AgLsb1
# Method in brief: as §1
# AgLsb4 = target: AgLsb4
# Method in brief: as §1
# AgMyo5 = target: AgMyo5
# Method in brief: as §1
# AgNbp2 = target: AgNbp2
# Method in brief: as §1
# AgRvs167 = target: AgRvs167
# Method in brief: as §1
# AgSho1 = target: AgSho1
# Method in brief: as §1
# AgSla1-D1-D2 = target: AgSla1-D1-D2
# Method in brief: as §1
# AgSla1-D3 = target: AgSla1-D3
# Method in brief: as §1
# CaAbp1-D1 = target: CaAbp1-D1
# Method in brief: as §1
# CaAbp1-D2 = target: CaAbp1-D2
# Method in brief: as §1
# CaBbc1 = target: CaBbc1
# Method in brief: as §1
# CaBem1-D1 = target: CaBem1-D1
# Method in brief: as §1
# CaBzz1-D1 = target: CaBzz1-D1
# Method in brief: as §1
# CaBzz1-D2 = target: CaBzz1-D2
# Method in brief: as §1
# CaCyk3 = target: CaCyk3
# Method in brief: as §1
# CaFus1 = target: CaFus1
# Method in brief: as §1
# CaHof1 = target: CaHof1
# Method in brief: as §1
# CaHse1 = target: CaHse1
# Method in brief: as §1
# CaLsb1 = target: CaLsb1
# Method in brief: as §1
# CaLsb4 = target: CaLsb4
# Method in brief: as §1
# CaMyo5 = target: CaMyo5
# Method in brief: as §1
# CaNbp2 = target: CaNbp2
# Method in brief: as §1
# CaRvs167 = target: CaRvs167
# Method in brief: as §1
# CaRvs167-3 = target: CaRvs167-3
# Method in brief: as §1
# CaSho1 = target: CaSho1
# Method in brief: as §1
# CaSla1-D1-D2 = target: CaSla1-D1-D2
# Method in brief: as §1
# CaSla1-D3 = target: CaSla1-D3
# Method in brief: as §1
# ScAbp1 = target: ScAbp1
# Method in brief: as §1
# ScBbc1 = target: ScBbc1
# Method in brief: as §1
# ScBem1-D1 = target: ScBem1-D1
# Method in brief: as §1
# ScBzz1-D1 = target: ScBzz1-D1
# Method in brief: as §1
# ScBzz1-D2 = target: ScBzz1-D2
# Method in brief: as §1
# ScCyk3 = target: ScCyk3
# Method in brief: as §1
# ScFus1 = target: ScFus1
# Method in brief: as §1
# ScHof1 = target: ScHof1
# Method in brief: as §1
# ScHse1 = target: ScHse1
# Method in brief: as §1
# ScLsb1 = target: ScLsb1
# Method in brief: as §1
# ScLsb2 = target: ScLsb2
# Method in brief: as §1
# ScLsb3 = target: ScLsb3
# Method in brief: as §1
# ScLsb4 = target: ScLsb4
# Method in brief: as §1
# ScMyo3 = target: ScMyo3
# Method in brief: as §1
# ScMyo5 = target: ScMyo5
# Method in brief: as §1
# ScNbp2 = target: ScNbp2
# Method in brief: as §1
# ScPex13 = target: ScPex13
# Method in brief: as §1
# ScRvs167 = target: ScRvs167
# Method in brief: as §1
# ScSho1 = target: ScSho1
# Method in brief: as §1
# ScSla1-D1-D2 = target: ScSla1-D1-D2
# Method in brief: as §1
# ScSla1-D3 = target: ScSla1-D3
# Method in brief: as §1
# SpAbp1-D1 = target: SpAbp1-D1
# Method in brief: as §1
# SpBbc1 = target: SpBbc1
# Method in brief: as §1
# SpBzz1-D1 = target: SpBzz1-D1
# Method in brief: as §1
# SpBzz1-D2 = target: SpBzz1-D2
# Method in brief: as §1
# SpCyk3 = target: SpCyk3
# Method in brief: as §1
# SpHof1 = target: SpHof1
# Method in brief: as §1
# SpHof1-2 = target: SpHof1-2
# Method in brief: as §1
# SpHof1-3 = target: SpHof1-3
# Method in brief: as §1
# SpHse1 = target: SpHse1
# Method in brief: as §1
# SpLsb1 = target: SpLsb1
# Method in brief: as §1
# SpLsb4 = target: SpLsb4
# Method in brief: as §1
# SpMyo1 = target: SpMyo1
# Method in brief: as §1
# SpNbp2 = target: SpNbp2
# Method in brief: as §1
# SpPex13 = target: SpPex13
# Method in brief: as §1
# SpRvs167 = target: SpRvs167
# Method in brief: as §1
# SpSla1-D1-D2 = target: SpSla1-D1-D2
# Method in brief: as §1
# SpSla1-D3 = target: SpSla1-D3
# Method in brief: as §1
binder,measurement,setting,value
RMVRRRPLRVQFSAR,SPOT peptide array binding signal intensity,AgAbp1,341
same,SPOT peptide array binding signal intensity,AgBbc1,152
same,SPOT peptide array binding signal intensity,AgBem1-D1,477
same,SPOT peptide array binding signal intensity,AgBzz1-D1,102
same,SPOT peptide array binding signal intensity,AgBzz1-D2,93.5
same,SPOT peptide array binding signal intensity,AgCyk3,3
same,SPOT peptide array binding signal intensity,AgFus1,2500
same,SPOT peptide array binding signal intensity,AgHof1,44.8
same,SPOT peptide array binding signal intensity,AgHse1,1410
same,SPOT peptide array binding signal intensity,AgLsb1,16.5
same,SPOT peptide array binding signal intensity,AgLsb4,606
same,SPOT peptide array binding signal intensity,AgMyo5,2.5
same,SPOT peptide array binding signal intensity,AgNbp2,1110
same,SPOT peptide array binding signal intensity,AgRvs167,10.8
same,SPOT peptide array binding signal intensity,AgSho1,634
same,SPOT peptide array binding signal intensity,AgSla1-D1-D2,284
same,SPOT peptide array binding signal intensity,AgSla1-D3,28.2
same,SPOT peptide array binding signal intensity,CaAbp1-D1,820
same,SPOT peptide array binding signal intensity,CaAbp1-D2,810
same,SPOT peptide array binding signal intensity,CaBbc1,247
same,SPOT peptide array binding signal intensity,CaBem1-D1,495
same,SPOT peptide array binding signal intensity,CaBzz1-D1,202
same,SPOT peptide array binding signal intensity,CaBzz1-D2,245
same,SPOT peptide array binding signal intensity,CaCyk3,104
same,SPOT peptide array binding signal intensity,CaFus1,3490
same,SPOT peptide array binding signal intensity,CaHof1,2.5
same,SPOT peptide array binding signal intensity,CaHse1,464
same,SPOT peptide array binding signal intensity,CaLsb1,12.5
same,SPOT peptide array binding signal intensity,CaLsb4,1050
same,SPOT peptide array binding signal intensity,CaMyo5,58
same,SPOT peptide array binding signal intensity,CaNbp2,1470
same,SPOT peptide array binding signal intensity,CaRvs167,190
same,SPOT peptide array binding signal intensity,CaRvs167-3,216
same,SPOT peptide array binding signal intensity,CaSho1,1620
same,SPOT peptide array binding signal intensity,CaSla1-D1-D2,590
same,SPOT peptide array binding signal intensity,CaSla1-D3,700
same,SPOT peptide array binding signal intensity,ScAbp1,188
same,SPOT peptide array binding signal intensity,ScBbc1,90.2
same,SPOT peptide array binding signal intensity,ScBem1-D1,142
same,SPOT peptide array binding signal intensity,ScBzz1-D1,39.5
same,SPOT peptide array binding signal intensity,ScBzz1-D2,238
same,SPOT peptide array binding signal intensity,ScCyk3,81.5
same,SPOT peptide array binding signal intensity,ScFus1,1530
same,SPOT peptide array binding signal intensity,ScHof1,12
same,SPOT peptide array binding signal intensity,ScHse1,2920
same,SPOT peptide array binding signal intensity,ScLsb1,23.2
same,SPOT peptide array binding signal intensity,ScLsb2,14
same,SPOT peptide array binding signal intensity,ScLsb3,1400
same,SPOT peptide array binding signal intensity,ScLsb4,364
same,SPOT peptide array binding signal intensity,ScMyo3,16
same,SPOT peptide array binding signal intensity,ScMyo5,2
same,SPOT peptide array binding signal intensity,ScNbp2,1660
same,SPOT peptide array binding signal intensity,ScPex13,40
same,SPOT peptide array binding signal intensity,ScRvs167,164
same,SPOT peptide array binding signal intensity,ScSho1,1900
same,SPOT peptide array binding signal intensity,ScSla1-D1-D2,1030
same,SPOT peptide array binding signal intensity,ScSla1-D3,217
same,SPOT peptide array binding signal intensity,SpAbp1-D1,558
same,SPOT peptide array binding signal intensity,SpBbc1,38.8
same,SPOT peptide array binding signal intensity,SpBzz1-D1,224
same,SPOT peptide array binding signal intensity,SpBzz1-D2,30.5
same,SPOT peptide array binding signal intensity,SpCyk3,7
same,SPOT peptide array binding signal intensity,SpHof1,556
same,SPOT peptide array binding signal intensity,SpHof1-2,29.5
same,SPOT peptide array binding signal intensity,SpHof1-3,862
same,SPOT peptide array binding signal intensity,SpHse1,874
same,SPOT peptide array binding signal intensity,SpLsb1,21
same,SPOT peptide array binding signal intensity,SpLsb4,1330
same,SPOT peptide array binding signal intensity,SpMyo1,46.2
same,SPOT peptide array binding signal intensity,SpNbp2,1850
same,SPOT peptide array binding signal intensity,SpPex13,320
same,SPOT peptide array binding signal intensity,SpRvs167,66.2
same,SPOT peptide array binding signal intensity,SpSla1-D1-D2,15
same,SPOT peptide array binding signal intensity,SpSla1-D3,81
RPKRRAPPPVPKKPS,SPOT peptide array binding signal intensity,CaNbp2,3680
same,SPOT peptide array binding signal intensity,CaRvs167,127
same,SPOT peptide array binding signal intensity,CaRvs167-3,170
same,SPOT peptide array binding signal intensity,CaSho1,236
same,SPOT peptide array binding signal intensity,CaSla1-D1-D2,3850
same,SPOT peptide array binding signal intensity,CaSla1-D3,920
same,SPOT peptide array binding signal intensity,ScAbp1,3840
same,SPOT peptide array binding signal intensity,ScBbc1,835
same,SPOT peptide array binding signal intensity,ScBem1-D1,69
same,SPOT peptide array binding signal intensity,ScBzz1-D1,1610
same,SPOT peptide array binding signal intensity,ScBzz1-D2,75.5
same,SPOT peptide array binding signal intensity,ScCyk3,17.5
same,SPOT peptide array binding signal intensity,ScFus1,42.5
same,SPOT peptide array binding signal intensity,ScHof1,0.5
same,SPOT peptide array binding signal intensity,ScHse1,432
same,SPOT peptide array binding signal intensity,ScLsb1,819
same,SPOT peptide array binding signal intensity,ScLsb2,796
same,SPOT peptide array binding signal intensity,ScLsb3,3720
same,SPOT peptide array binding signal intensity,ScLsb4,95
same,SPOT peptide array binding signal intensity,ScMyo3,705
same,SPOT peptide array binding signal intensity,ScMyo5,471
same,SPOT peptide array binding signal intensity,ScNbp2,5640
same,SPOT peptide array binding signal intensity,ScPex13,482
same,SPOT peptide array binding signal intensity,ScRvs167,1640
same,SPOT peptide array binding signal intensity,ScSho1,2030
same,SPOT peptide array binding signal intensity,ScSla1-D1-D2,3510
same,SPOT peptide array binding signal intensity,ScSla1-D3,896
same,SPOT peptide array binding signal intensity,SpAbp1-D1,3020
same,SPOT peptide array binding signal intensity,SpBbc1,115
same,SPOT peptide array binding signal intensity,SpBzz1-D1,1740
same,SPOT peptide array binding signal intensity,SpBzz1-D2,713
same,SPOT peptide array binding signal intensity,SpCyk3,4
same,SPOT peptide array binding signal intensity,SpHof1,374
same,SPOT peptide array binding signal intensity,SpHof1-2,43.2
same,SPOT peptide array binding signal intensity,SpHof1-3,972
same,SPOT peptide array binding signal intensity,SpHse1,221
same,SPOT peptide array binding signal intensity,SpLsb1,1830
same,SPOT peptide array binding signal intensity,SpLsb4,925
same,SPOT peptide array binding signal intensity,SpMyo1,687
same,SPOT peptide array binding signal intensity,SpNbp2,173
same,SPOT peptide array binding signal intensity,SpPex13,220
same,SPOT peptide array binding signal intensity,SpRvs167,1300
same,SPOT peptide array binding signal intensity,SpSla1-D1-D2,1490
same,SPOT peptide array binding signal intensity,SpSla1-D3,2
